This excerpt belongs to a sample that is enriched for hits.
Ba CapD inh = blocks the Bacillus anthracis CapD enzyme | AID 492967 | purified CapD enzyme, fluorescence intensity read-out; hits give low values | z-score (concentration not given with the values) | 140,000 compounds, 0.23% hits; in the data active means z-score mostly below about -2.9, no sharp cut-off; inactive means mostly above about -1.9
* marks the source's active call; other numbers are inactive results; i = inactive.

SMILES	Ba CapD inh
Cc1ccc(C(O)(C(=O)NN(C(=O)c2cccnc2Cl)c2ccccc2)c2ccc(C)cc2)cc1	0.12
COc1ccc(OC)c(N(CC(=O)NCCSc2ccc(Cl)cc2)S(=O)(=O)c2ccccc2)c1	-0.15
N#CC1=C(c2ccc(Cl)cc2)COC1=O	2.9
COc1ccc(C(=O)c2sc3nc(-c4ccco4)cc(C(F)(F)F)c3c2N)cc1OC	0.67
COc1cc(C=O)ccc1Oc1nc(N2CCCCC2)nc(N2CCCCC2)n1	-0.66
O=C(Cn1c(=O)n(CCc2ccccc2)c(=O)c2ccccc21)Nc1ccc(Cl)cc1	0.53
CCOC(=O)c1c[nH]c2ccccc2c1=O	-0.28
COc1ccccc1CNC(=O)CCC(=O)N(C1CC1)C1CCN(Cc2ccccc2)CC1	-0.53
COc1cc(C=C2C(=O)NC(=O)NC2=O)ccc1OCc1ccc(C(=O)O)cc1	0.84
CC(=O)Oc1cc(OC(C)=O)cc(C(=O)O)c1	-8.7*
CC(C)Oc1ccc(C2C3=C(CC(C)(C)CC3=O)NC3=C2C(=O)CC(C)(C)C3)cc1	13
O=C(Nc1c(C(=O)N2CCOCC2)oc2ccccc12)c1cccs1	-3.6*
CC(C)(C)OC(=O)N1CCN(C(=O)c2ccc(Oc3cccnc3)o2)CC1	-0.025
O=C(NCc1cccs1)c1cc(-c2ccco2)on1	0.18
COc1ccc(C2CCCCC2)cc1	0.46
Cc1ccc(/C=C2\N=C(c3ccccc3)OC2=O)o1	-2.7
C/C(=C\C(=O)c1ccc(C)o1)Nc1ccc(F)c(C)c1	-2.4
O=C(NCCNc1ccc([N+](=O)[O-])cn1)NNC(=O)c1ccc([N+](=O)[O-])o1	-5.1*
CSC(SC)=C(C#N)C(=O)c1cccc(C(F)(F)F)c1	-1.4
CC(C)NCc1c[nH]c2ccccc12	0.51
COc1ccc(C2C(C(=O)/C=C/c3ccccc3)=C(O)C(=O)N2CCO)cc1 (centres undefined)	-3.9*
O=C(CCn1c(=O)c2ccccc2n(CC(=O)Nc2ccccc2)c1=O)NCCc1ccccc1	-5.6*
N#Cc1ccc2c(c1)nc1c3ccc(C(=O)O)c4c(C(=O)O)ccc(c(=O)n21)c43	-1.1
CCC(=O)N1CCc2cc(S(=O)(=O)Nc3ccccc3OC)ccc21	0.41
O=c1cc(O)c2sc3nc(-c4ccco4)cc(C(F)(F)F)c3c2[nH]1	-6.2*
SMILES	Ba CapD inh
Cc1ccc(C)n1-c1ccc(CC(=O)O)cc1	-3.2
O=C(O)CCCc1ccc2c(c1)OCO2	-0.58
CSCCNC(=O)NCCNc1ccc([N+](=O)[O-])cn1	-0.42
CCn1nc(C)cc1-c1nnc(SC)n1-c1cccc(C(F)(F)F)c1	0.3
COc1cc(C(CC(=O)O)CC(=O)Nc2ccc(C)cc2)cc(OC)c1OC (centres undefined)	0.4
CCOc1ccc2nc(Nc3nc4ccccc4c(=O)[nH]3)nc(C)c2c1	4.1
Cc1ccccc1NC(=O)Nc1sc(=S)n(C)c1C	1.1
N#CC1=C(N)SC(c2cccs2)C(C#N)=C1N (centres undefined)	-5.1*
COc1cc2[nH]c(=S)nc(Nc3ccc(NC(C)=O)cc3)c2cc1OC	2.8
CC(C)(C)OC(=O)NCCc1c[nH]c2ccccc12	-0.005
Cc1cc(C)nc(Nc2ccc(NC(=O)C(C)(C)C)cc2)n1	-0.095
COc1ccc(CCNC(=O)c2c(C)cc(=O)oc2C)cc1OC	0.43
CCOC(=O)C(Nc1cccc(F)c1)c1ccccc1 (centres undefined)	-0.47
C/C(=N\NC(=O)Cn1nnc(-c2ccccc2)n1)c1nonc1C	0.23
Cc1ccc(C)n1-c1cccc(C(=O)O)c1	-8.6*
COC(=O)C(C)Nc1ccc(C)cc1 (centres undefined)	1.4
COc1ccc(C2C(C(=O)N3CCOCC3)CCC(=O)N2c2ccc(OC)cc2)cc1 (centres undefined)	-10*
O=C1C=CC(=O)C(c2ccc(C(=O)O)cc2)=C1	-8*
Cc1ccc(NC(=S)N2CCN(CCO)CC2)c(C)c1	-0.02
COC(=O)c1noc(C)c1C(=O)/C=C/N1CCCCC1	8.3
O=C(O)c1ccccc1-c1ccc2cnccc2n1	-0.46
C=CCn1c(SCC(=O)Nc2ccc(C)cc2)nc2sc3c(c2c1=O)CCC3	-0.41
O=C1S/C(=C\c2ccco2)C(=O)N1c1ccccc1	-2.4*
Cc1ccc(NC(=O)/C(=C/c2ccc([N+](=O)[O-])cc2)NC(=O)c2ccc(C(C)(C)C)cc2)cc1Cl	-0.06
O=C(O)CSCC(=O)Nc1ccc(-c2nc3ccccc3s2)cc1	82
SMILES	Ba CapD inh
Oc1ccc(Br)cc1-c1nc2ccccc2s1	0.43
O=C(O)c1ccccc1NCCc1ccc(F)cc1	98
COc1cc2[nH]c(=S)n(N(C(C)=O)C(C)=O)c(=O)c2cc1OC	-13*
CC(C)Nc1nc2c(S(=O)(=O)c3ccccc3)nnn2c2ccsc12	6.6
Cc1onc(-c2c(Cl)cccc2Cl)c1NC(=O)N(C)C1CCCCC1	0.29
O=C(O)C1SCCN1C(=O)c1ccc(Cl)cc1 (centres undefined)	0.075
CC(=O)Oc1cncc(C(=O)O)c1	-0.68
CC1Sc2ccccc2NC(=O)C1C (centres undefined)	0.88
O=C(Nc1ccc(F)cc1)c1cccc(OC(=S)Nc2cccc(Br)c2)c1	0.06
COc1ccc(C2C(C(=O)N3CCCC3)CC(=O)N2c2ccc(OC)cc2)cc1 (centres undefined)	-0.055
Cc1cc(C)c(C)c(S(=O)(=O)N2CCN(Cc3ccco3)CC2)c1C	-0.29

From PubChem
